The record followed here is PubChem BioAssay (Tox21).

Experiment [1] is described as follows: Nuclear factor erythroid 2-related factor 2/antioxidant responsive element (Nrf2/ARE) small molecule agonists: luciferase reporter gene qHTS assay in human keratinocytes (AID 1919969). Further: nearly all actives have a fitted effect of over 35% in size.
The target of experiment [2] is Gonadotropin-releasing hormone receptor (Homo sapiens) (UniProt P30968). In words: Human gonadotropin-releasing hormone receptor (GnRHR) small molecule agonists, calcium flux assay in GnRHR-HEK293 cells (AID 1920063). Further: nearly all actives have a fitted effect of over 35% in size. The procedure, abridged: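 Cells: HEK293 stably expressing human GnRHR. Steps: overnight (18 h) culture, 1 h calcium dye loading at 37 C, compound addition, kinetic fluorescence read at 480/540 nm. Each compound tested at 15 concentrations in triplicate.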
(In general: Calcium flux is commonly read through the fluorescence of an indicator in the cells.)

In experiment [3] the target is KiSS-1 receptor (Homo sapiens) (UniProt Q969F8). The experiment is described as follows: Human kisspeptin (KISS1R) small molecule agonists, calcium flux assay in KISS1R-HEK293 cells (AID 1920064; active means well fitted activation curve with a large enough effect in the repeat runs). The procedure, abridged: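 Cells plated and incubated 18 h; dye added, 1 h at 37 C; compounds in DMSO pinned in; signal read at 480/540 nm every second for 3 min. Each compound tested at 15 concentrations in triplicate.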

Experiment [4] in a line: G protein-coupled receptor (GPCR) small molecule agonists, calcium flux assay: HEK293 wild type cell line counter screen (AID 1920065). The procedure, abridged: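 Counter-screen of the Tox21 10K library for non-specific calcium release: dye-loaded cells received compounds in DMSO and were monitored by kinetic fluorescence (480/540 nm, 3 min). Fifteen concentrations, run in triplicate.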

A short description of experiment [5]: p53 small molecule agonists, cell-based qHTS assay with human liver microsomes (AID 1963577).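 Further: p53 response element beta-lactamase reporter cells with liver microsomes plus NADPH.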 The procedure, abridged: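 HLM-supplemented p53RE-bla reporter assay: 16 h compound exposure at 37 C, microsomes and NADPH each 0.5 mg/mL final, read by fluorescence intensity.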
(qHTS replaces the single test concentration by a dilution series.)

Experiment [6] is described as follows: p53 small molecule agonists, cell-based qHTS assay with rat liver microsomes (AID 1963578). The procedure, abridged:
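Quantitative HTS of the Tox21 10K library: p53RE-bla cells, rat liver microsomes plus NADPH at 0.5 mg/mL final each, 16 h at 37 C, beta-lactamase fluorescence detection.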

A short description of experiment [7]: p53 small molecule agonists, cell-based qHTS assay with human liver microsomes: qHTS cell viability counter screen (AID 1963579). Further: nearly all actives have a fitted effect of over 45% in size. The procedure, abridged: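 Viability of p53RE-bla cells is measured as CellTiter-Glo luminescence following a 16 h, 37 C incubation with compound, liver microsomes from human donors and NADPH.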
Experiment [8] is described as follows: p53 small molecule agonists, cell-based qHTS assay with rat liver microsomes: qHTS cell viability counter screen (AID 1963580). Further: nearly all actives have a fitted effect of over 45% in size. The procedure, abridged: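 In HCT-116 cells carrying a p53 response element-bla reporter, compounds were metabolically activated in situ by rat liver microsomes with NADPH over 16 h. Cell ATP content then served as the cytotoxicity measure.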

The nature of experiment [9]: p53 small molecule agonists, cell-based qHTS assay: qHTS cell viability counter screen (AID 1963581). Further: nearly all actives have a fitted effect of over 45% in size. The procedure, abridged: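 Cells: HCT-116 with p53 response element-driven beta-lactamase. Treatment: 16 h, 37 C, compounds in DMSO. Read: CellTiter-Glo luminescence after 30 min RT.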
Experiment [10] in a line: p53 small molecule agonists, cell-based qHTS assay (AID 1963582; active means well fitted activation curve with a large enough effect in the signal ratio in the repeat runs, not every such curve was filed as active; the % refers to the signal ratio). The procedure, abridged:
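Quantitative HTS in p53RE-bla cells: after a 5 h settling period, compounds delivered in DMSO were left on cells for 16 h at 37 C, and reporter induction was measured as fluorescence following 2 h substrate loading.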

Experiment [11] can be described thus: cAMP Responsive Elements (CRE) small molecule agonists, cell-based qHTS assay (AID 1963590). The procedure, abridged: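 Agonist mode qHTS in CRE-bla HEK 293T cells: compounds dosed from DMSO for 3 h at 37 C/5% CO2, followed by LiveBLAzer B/G FRET substrate for 2 h at room temperature.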
Experiment [12] deals with Beta-2 adrenergic receptor (Homo sapiens) (UniProt P07550). In words: Adrenergic beta2 receptor (ADRB2) small molecule agonists, cell-based qHTS assay (AID 1963593).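 Further: CHO cells stably overexpressing human ADRB2.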 The procedure, abridged:
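CHO cells stably over-expressing ADRB2 were plated overnight at 37C, then dosed with compounds plus a stimulation mix containing 100uM IBMX and 25uM Ro-20-1724 for 0.5hr at room temperature. cAMP was measured by HTRF competition, 1hr.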

Experiment [13] has as its target D(2) dopamine receptor (Homo sapiens) (UniProt P14416). In words: Dopamine D2 receptor (DRD2) small molecule agonists, cell-based qHTS assay (AID 1963594). Further: nearly all actives have a fitted effect of over 35% in size. The procedure, abridged: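 HEK293 cells stably expressing DRD2 were cultured 24 h at 37 C, then given Ro20-1724 (0.1 mM final) and compounds for 10 min at room temperature. NKH477 (200nM) was then added for 30 min. cAMP was read by HTRF.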

Experiment [14] has as its target 5-hydroxytryptamine receptor 2A (Homo sapiens) (UniProt P28223). In words: 5-hydroxytryptamine receptor 2A (HTR2A) small molecule antagonists, cell-based qHTS assay (AID 1963586). Further: nearly all actives have a fitted effect of over 45% in size. The procedure, abridged: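 Antagonist-mode intracellular calcium assay: DOI (4 nM) added after 5 min compound pre-incubation at room temperature to dye-loaded HTR2A-CHO cells. Fluorescence followed for 3 min, sampled every second.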

Experiment [15] shares this target. The experiment is described as follows: 5-hydroxytryptamine receptor 2A (HTR2A) small molecule agonists, cell-based qHTS assay (AID 1963587). Further: nearly all actives have a fitted effect of over 30% in size. The procedure, abridged:
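HTR2A-CHO cells, plated 18 h at 37 C/5% CO2, dye-loaded 1 h at 37 C; compounds in DMSO added by pin tool (agonist mode). Intracellular calcium flux read as kinetic fluorescence on FDSS over 2 min at 1 s intervals.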

The target in experiment [16] is Muscarinic acetylcholine receptor M1 (Homo sapiens) (UniProt P11229). In words: Cholinergic receptor muscarinic 1 (CHRM1) small molecule antagonists, cell-based qHTS assay (AID 1963588). Further: nearly all actives have a fitted effect of over 40% in size. Further: potency means the concentration at half of the fitted maximal effect. The procedure, abridged:
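CHRM1-CHO calcium-flux assay, antagonist mode. Cells were seeded 18 h, dye-loaded 1 h at 37 C and given compound for 5 min at RT, then acetylcholine was added at 50nM. FDSS fluorescence was read 3 min; 15 concentrations, three runs.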

Experiment [17] shares this target. The experiment is described as follows: Cholinergic receptor muscarinic 1 (CHRM1) small molecule agonists, cell-based qHTS assay (AID 1963589). Further: nearly all actives have a fitted effect of over 35% in size. The procedure, abridged:
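Agonist-mode qHTS in CHO cells stably carrying human muscarinic M1. Intracellular calcium is tracked by fluorescence every second after compound transfer; each compound runs at 15 concentrations in three independent runs.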

Experiment [18] can be described thus: cAMP Responsive Elements (CRE) small molecule antagonists, cell-based qHTS assay (AID 1963591; active means well fitted inhibition curve with a large enough effect in the signal ratio in the repeat runs, not every such curve was filed as active; the % refers to the signal ratio). The procedure, abridged:
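Antagonist mode: test compounds are co-incubated with the adenylyl cyclase activator NKH477 (0.25 uM final) on CRE-bla HEK293T cells for 3 h at 37 °C, followed by LiveBLAzer substrate loading.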

The target in experiment [19] is Beta-2 adrenergic receptor (Homo sapiens) (UniProt P07550). In words: Adrenergic beta2 receptor (ADRB2) small molecule antagonists, cell-based qHTS assay (AID 1963592). Further: series mostly up to about 92 µM; nearly all actives have a fitted effect of over 50% in size. The procedure, abridged: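 Cells (CHO, stable ADRB2 overexpression) incubated 18-20hr at 37C; compounds added from DMSO; agonist mix (1nM isoproterenol, 100uM IBMX, 25uM Ro-20-1724) added; 0.5hr RT; d2-cAMP and anti-cAMP-cryptate added; 1hr RT; 665/615 nm read.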

In experiment [20] the target is D(2) dopamine receptor (Homo sapiens) (UniProt P14416). The experiment is described as follows: Dopamine D2 receptor (DRD2) small molecule antagonists, cell-based qHTS assay (AID 1963595; active means well fitted inhibition curve with a large enough effect in the signal ratio in the repeat runs, with a control signal flat; the % refers to the signal ratio). The procedure, abridged: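 HTRF cAMP read-out at 665 and 620 nm emission (340 nm excitation). Antagonist mode: compounds were tested against 12 nM quinpirole in DRD2-HEK293 cells, with 200 nM NKH477 raising cAMP and 0.1 mM Ro20-1724 blocking its breakdown.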

Results filed as inconclusive are left out. Active and inactive are the calls of the source. Unless noted, the call rests on the fitted dose curve.

Chain of Muscarinic acetylcholine receptor M1 (Homo sapiens) (P11229 whole entry, looked up): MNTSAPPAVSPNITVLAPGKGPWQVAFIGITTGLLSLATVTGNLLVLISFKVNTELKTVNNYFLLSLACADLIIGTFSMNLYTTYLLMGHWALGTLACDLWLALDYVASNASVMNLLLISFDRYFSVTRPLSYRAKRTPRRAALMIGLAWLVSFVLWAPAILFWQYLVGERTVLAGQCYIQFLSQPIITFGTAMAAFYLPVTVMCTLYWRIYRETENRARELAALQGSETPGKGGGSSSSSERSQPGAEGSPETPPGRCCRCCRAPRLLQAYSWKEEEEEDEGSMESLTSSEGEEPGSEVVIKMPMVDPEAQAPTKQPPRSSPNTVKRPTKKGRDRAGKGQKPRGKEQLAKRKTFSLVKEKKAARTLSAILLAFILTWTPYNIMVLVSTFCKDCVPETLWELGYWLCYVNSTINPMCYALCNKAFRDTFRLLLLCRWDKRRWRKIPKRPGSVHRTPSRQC
Chain of KiSS-1 receptor (Homo sapiens) (Q969F8 whole entry, looked up): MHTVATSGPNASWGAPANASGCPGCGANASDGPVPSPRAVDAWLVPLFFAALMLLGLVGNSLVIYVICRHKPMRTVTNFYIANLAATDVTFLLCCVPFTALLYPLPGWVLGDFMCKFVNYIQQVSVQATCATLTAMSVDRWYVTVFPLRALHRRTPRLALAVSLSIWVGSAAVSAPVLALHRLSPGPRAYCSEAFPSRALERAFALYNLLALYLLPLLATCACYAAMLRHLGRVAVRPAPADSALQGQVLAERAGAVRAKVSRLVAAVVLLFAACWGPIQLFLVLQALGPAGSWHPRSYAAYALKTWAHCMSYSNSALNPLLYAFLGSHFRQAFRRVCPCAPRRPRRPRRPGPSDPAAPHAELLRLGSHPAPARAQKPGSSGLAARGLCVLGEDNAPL
Chain of Beta-2 adrenergic receptor (Homo sapiens) (P07550 whole entry, looked up): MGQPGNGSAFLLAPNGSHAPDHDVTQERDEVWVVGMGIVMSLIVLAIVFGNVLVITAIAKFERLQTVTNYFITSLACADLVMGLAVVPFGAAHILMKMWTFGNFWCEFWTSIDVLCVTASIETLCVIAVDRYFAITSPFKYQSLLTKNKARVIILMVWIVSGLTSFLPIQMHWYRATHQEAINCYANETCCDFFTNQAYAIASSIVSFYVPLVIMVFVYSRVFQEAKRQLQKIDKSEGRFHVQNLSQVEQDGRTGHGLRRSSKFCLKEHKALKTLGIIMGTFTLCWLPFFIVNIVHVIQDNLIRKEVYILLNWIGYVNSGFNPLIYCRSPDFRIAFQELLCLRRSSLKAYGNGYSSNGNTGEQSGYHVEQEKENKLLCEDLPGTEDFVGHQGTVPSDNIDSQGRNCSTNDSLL
Chain of 5-hydroxytryptamine receptor 2A (Homo sapiens) (P28223 whole entry, looked up): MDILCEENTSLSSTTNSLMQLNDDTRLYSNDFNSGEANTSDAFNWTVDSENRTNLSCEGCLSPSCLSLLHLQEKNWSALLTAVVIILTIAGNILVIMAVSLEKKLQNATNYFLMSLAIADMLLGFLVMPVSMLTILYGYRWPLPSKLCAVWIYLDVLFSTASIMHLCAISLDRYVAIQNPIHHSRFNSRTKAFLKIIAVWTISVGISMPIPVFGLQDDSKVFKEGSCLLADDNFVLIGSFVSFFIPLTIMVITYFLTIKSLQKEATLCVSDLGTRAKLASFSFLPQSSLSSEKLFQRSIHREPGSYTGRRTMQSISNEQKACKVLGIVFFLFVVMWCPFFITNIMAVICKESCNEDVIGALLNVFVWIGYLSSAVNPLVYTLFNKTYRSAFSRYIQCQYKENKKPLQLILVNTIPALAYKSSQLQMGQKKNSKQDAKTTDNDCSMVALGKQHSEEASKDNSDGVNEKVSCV
Chain of Gonadotropin-releasing hormone receptor (Homo sapiens) (P30968 whole entry, looked up): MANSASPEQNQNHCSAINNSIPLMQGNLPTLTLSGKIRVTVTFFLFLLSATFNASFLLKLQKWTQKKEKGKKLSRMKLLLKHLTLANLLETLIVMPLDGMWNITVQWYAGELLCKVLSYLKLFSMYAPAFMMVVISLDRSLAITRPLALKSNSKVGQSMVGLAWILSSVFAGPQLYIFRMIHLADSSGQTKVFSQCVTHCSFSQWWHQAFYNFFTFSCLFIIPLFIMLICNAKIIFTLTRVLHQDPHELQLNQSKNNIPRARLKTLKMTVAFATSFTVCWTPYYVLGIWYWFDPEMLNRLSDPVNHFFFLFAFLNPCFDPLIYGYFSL
Chain of D(2) dopamine receptor (Homo sapiens) (P14416 whole entry, looked up): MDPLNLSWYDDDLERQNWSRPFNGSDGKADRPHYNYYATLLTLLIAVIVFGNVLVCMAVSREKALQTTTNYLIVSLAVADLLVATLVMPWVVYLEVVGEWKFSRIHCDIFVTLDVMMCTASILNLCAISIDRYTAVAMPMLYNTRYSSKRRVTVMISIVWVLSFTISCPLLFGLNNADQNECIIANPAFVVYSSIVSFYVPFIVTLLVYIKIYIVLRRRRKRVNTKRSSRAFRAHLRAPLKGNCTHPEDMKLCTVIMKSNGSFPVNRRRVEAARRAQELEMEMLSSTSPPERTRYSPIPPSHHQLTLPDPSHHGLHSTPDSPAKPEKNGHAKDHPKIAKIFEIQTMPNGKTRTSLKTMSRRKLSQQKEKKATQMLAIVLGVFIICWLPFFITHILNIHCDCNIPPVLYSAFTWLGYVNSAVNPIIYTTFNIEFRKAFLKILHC

For the compound `C#C[C@]1(O)CC[C@H]2[C@@H]3CCC4=CC(=O)CC[C@@H]4[C@H]3CC[C@@]21CC`, the Potency entry in experiment [1], in [2], in experiment [3], in [4], in experiment [5] and in experiment [6] was “inactive” in each case. Moreover, the Potency entry in [7], in experiment [8], in [9], in [10], in experiment [11] and in experiment [12] was “inactive” throughout. Moreover, the Potency result in experiment [13] is “inactive”.

Turning to `Cc1ccc(S(=O)(=O)Oc2ccc(N=Nc3ccc(-c4ccc(N=Nc5c(O)ccc6cc(S(=O)(=O)O)cc(S(=O)(=O)O)c56)c(C)c4)cc3C)cc2)cc1`, the Potency entry in [1], in experiment [2], in [3], in experiment [4], in experiment [5] and in [6] was “inactive” in each case. Besides, the Potency result in experiment [7], in experiment [8], in experiment [9], in experiment [10], in experiment [14] and in experiment [15] was “inactive” throughout. Also, the Potency entry in [16], in experiment [17], in experiment [11], in [18], in experiment [19] and in experiment [13] was “inactive” throughout. The Potency entry in experiment [20] is “inactive”.

Turning to `CC(C)=CCl`, the Potency entry in [1], in experiment [2], in experiment [3], in [4], in experiment [5] and in [6] was “inactive” throughout. The Potency entry in [7], in experiment [8], in experiment [9], in experiment [10], in experiment [14] and in experiment [15] was “inactive” each time. Besides, the Potency result in experiment [16], in experiment [17], in experiment [11], in [18], in [19] and in experiment [13] was “inactive” in each case. For the same compound, the Potency entry in experiment [20] is “inactive”.

Regarding `CCCC(O)C(CC)CO` (centres undefined), the Potency entry in [1], in experiment [2], in experiment [3], in experiment [4], in experiment [6] and in experiment [7] was “inactive” throughout. Moreover, the Potency result in experiment [8], in [9], in experiment [10], in experiment [14], in [15] and in experiment [16] was “inactive” each time. The Potency result in experiment [17], in [11], in [18], in experiment [19], in experiment [12] and in experiment [13] was “inactive” each time. For the same compound, in experiment [20], the Potency entry is “inactive”.

For `CC1(C)CC(N=C=O)CC(C)(CN=C=O)C1` (centres undefined), the Potency entry in [1], in experiment [2], in experiment [3], in [4], in experiment [5] and in experiment [7] was “inactive” each time. Further, the Potency result in [8], in [9], in experiment [10], in experiment [14], in [15] and in [17] was “inactive” throughout. The Potency entry in [11], in [18], in experiment [19], in experiment [12], in experiment [13] and in [20] was “inactive” in each case. Besides, the Potency in [16] was 17 µM (active).

Consider `CC(O)CN(CCN(CC(C)O)CC(C)O)CC(C)O` (centres undefined), for which the Potency result in [1], in [2], in experiment [3], in [4], in experiment [5] and in [6] was “inactive” each time. Besides, the Potency result in experiment [7], in experiment [9], in experiment [10], in [14], in experiment [15] and in [17] was “inactive” each time. Further, the Potency result in [11], in experiment [19], in experiment [12], in experiment [13] and in experiment [20] was “inactive” in each case.

`OC[C@]1(O)OC[C@@H](O)[C@H](O)[C@@H]1O`: the Potency result in experiment [1], in experiment [2], in experiment [3], in experiment [4], in experiment [5] and in experiment [7] was “inactive” each time. Besides, the Potency entry in [8], in experiment [9], in [10], in experiment [14], in experiment [15] and in experiment [16] was “inactive” in each case. Moreover, the Potency result in [17], in experiment [11], in experiment [18], in experiment [12], in experiment [13] and in experiment [20] was “inactive” each time.
